According to the supplement of paper PMC11732987, “Enantioselective OTUD7B fragment discovery through chemoproteomics screening and high-throughput optimisation” (Communications Chemistry, 2025):

Assays:
Test in all cases: log2 ratio of Biotin-Ahx-Ub-VS probe labelling (fragment/DMSO); higher = less target engagement (more negative = stronger competition), active = hit call of the paper (q ≤ 0.05, log2 ratio ≤ -1)
Conditions in all cases: compound concentration: 200 uM; treatment time: 3 h
[1] = target: T1, USP42 (UniProt Q9H9J4)
T1 sequence (whole entry): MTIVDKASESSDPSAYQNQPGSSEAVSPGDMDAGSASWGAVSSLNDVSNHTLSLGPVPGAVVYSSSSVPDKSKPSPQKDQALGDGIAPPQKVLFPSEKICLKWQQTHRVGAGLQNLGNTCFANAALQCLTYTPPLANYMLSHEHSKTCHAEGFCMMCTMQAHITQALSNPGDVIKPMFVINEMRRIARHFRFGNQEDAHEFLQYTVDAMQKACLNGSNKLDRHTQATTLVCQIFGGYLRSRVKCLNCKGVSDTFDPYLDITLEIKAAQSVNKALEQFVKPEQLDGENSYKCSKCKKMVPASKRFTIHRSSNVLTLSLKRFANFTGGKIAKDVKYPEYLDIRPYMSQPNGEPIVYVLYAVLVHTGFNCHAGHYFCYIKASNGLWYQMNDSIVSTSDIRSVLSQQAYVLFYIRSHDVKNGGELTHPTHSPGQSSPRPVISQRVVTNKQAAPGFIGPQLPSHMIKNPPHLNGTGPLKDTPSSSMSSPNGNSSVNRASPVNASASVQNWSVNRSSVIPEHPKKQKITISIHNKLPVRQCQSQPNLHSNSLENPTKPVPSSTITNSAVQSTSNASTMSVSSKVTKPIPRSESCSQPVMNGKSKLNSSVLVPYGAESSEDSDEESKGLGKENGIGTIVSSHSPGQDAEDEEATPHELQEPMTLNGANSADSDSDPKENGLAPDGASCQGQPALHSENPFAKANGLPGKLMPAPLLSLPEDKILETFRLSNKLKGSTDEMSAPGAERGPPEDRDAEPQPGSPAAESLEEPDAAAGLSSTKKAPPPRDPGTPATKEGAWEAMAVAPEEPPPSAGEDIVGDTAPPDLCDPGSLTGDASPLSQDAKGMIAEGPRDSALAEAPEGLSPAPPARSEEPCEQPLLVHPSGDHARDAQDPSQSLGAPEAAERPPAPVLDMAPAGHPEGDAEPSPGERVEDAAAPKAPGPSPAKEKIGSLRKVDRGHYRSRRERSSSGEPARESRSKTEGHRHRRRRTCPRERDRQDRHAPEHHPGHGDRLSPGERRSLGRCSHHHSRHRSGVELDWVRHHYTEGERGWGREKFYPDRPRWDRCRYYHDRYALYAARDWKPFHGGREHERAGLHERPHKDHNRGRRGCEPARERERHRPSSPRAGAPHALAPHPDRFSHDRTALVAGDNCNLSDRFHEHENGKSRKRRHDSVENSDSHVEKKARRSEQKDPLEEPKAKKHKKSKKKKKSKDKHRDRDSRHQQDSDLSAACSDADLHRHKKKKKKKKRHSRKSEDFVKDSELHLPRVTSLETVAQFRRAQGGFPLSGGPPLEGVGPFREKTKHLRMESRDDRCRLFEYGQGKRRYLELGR
How it was run: (§1)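 HEK293T lysate (495 µg per sample, in Tris/CHAPS/IGEPAL buffer with protease inhibitors) was treated in triplicate with fragment at 200 µM or with DMSO for 3 h. It was then treated with Biotin-Ahx-Ub-VS (0.5 µM final) for 1 h. Labelled DUBs were NeutrAvidin-enriched, digested with LysC and trypsin, and run by diaPASEF LC-MS/MS. Spectronaut label-free quantities were global-median-normalised. Values are average log2 ratios fragment/DMSO by unpaired t-test, using proteins with ≥2 unique peptides.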

[2] = target: USP46 (UniProt P62068)
USP46, sequence (P62068 whole entry): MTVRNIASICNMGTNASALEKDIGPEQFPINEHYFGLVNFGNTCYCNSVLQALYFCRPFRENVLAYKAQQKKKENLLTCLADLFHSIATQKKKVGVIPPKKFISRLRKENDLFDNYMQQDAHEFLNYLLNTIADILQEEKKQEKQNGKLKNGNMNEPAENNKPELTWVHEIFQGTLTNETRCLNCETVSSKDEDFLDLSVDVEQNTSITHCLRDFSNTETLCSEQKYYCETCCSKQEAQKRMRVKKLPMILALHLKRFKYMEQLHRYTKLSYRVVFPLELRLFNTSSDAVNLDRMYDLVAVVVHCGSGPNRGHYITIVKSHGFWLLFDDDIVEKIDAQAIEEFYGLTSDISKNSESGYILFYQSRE
How it was run: as §1

[3] = target: T2, USP47 (UniProt Q96K76)
T2 sequence (whole entry): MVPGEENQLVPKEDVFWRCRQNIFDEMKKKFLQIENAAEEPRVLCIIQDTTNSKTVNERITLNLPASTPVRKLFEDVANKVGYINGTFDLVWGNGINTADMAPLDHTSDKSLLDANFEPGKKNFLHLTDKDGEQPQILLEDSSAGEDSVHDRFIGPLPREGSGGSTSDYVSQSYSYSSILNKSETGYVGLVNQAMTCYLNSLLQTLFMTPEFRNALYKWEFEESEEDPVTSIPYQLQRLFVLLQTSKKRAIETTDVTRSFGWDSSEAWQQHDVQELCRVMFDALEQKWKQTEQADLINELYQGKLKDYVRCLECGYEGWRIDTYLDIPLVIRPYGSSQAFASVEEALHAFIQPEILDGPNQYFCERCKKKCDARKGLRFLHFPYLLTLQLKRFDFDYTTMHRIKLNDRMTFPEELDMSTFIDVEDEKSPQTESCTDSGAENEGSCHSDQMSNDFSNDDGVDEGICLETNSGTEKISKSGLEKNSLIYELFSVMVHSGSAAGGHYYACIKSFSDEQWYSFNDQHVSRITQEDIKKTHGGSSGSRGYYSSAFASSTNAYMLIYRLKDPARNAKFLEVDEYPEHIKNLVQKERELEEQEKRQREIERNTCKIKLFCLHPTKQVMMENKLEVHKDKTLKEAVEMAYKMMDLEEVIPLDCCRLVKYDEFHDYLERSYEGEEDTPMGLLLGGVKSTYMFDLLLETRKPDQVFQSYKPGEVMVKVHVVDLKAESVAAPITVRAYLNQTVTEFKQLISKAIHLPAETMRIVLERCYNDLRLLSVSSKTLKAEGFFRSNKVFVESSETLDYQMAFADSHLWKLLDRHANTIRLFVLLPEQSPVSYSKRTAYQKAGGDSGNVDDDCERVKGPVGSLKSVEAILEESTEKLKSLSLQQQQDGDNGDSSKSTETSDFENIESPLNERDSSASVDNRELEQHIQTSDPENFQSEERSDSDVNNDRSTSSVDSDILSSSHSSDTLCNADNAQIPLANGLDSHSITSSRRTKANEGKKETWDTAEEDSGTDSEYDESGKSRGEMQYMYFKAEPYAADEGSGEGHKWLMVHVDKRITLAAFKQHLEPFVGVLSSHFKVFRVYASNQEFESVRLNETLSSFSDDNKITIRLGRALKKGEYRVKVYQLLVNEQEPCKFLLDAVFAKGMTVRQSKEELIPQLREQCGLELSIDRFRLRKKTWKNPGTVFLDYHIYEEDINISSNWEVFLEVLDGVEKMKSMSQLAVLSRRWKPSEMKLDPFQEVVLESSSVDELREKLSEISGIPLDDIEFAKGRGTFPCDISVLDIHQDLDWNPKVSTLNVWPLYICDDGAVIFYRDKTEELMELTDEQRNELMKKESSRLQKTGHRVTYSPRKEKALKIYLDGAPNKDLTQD
How it was run: as §1

[4] = target: T3, USP48 (UniProt Q86UV5)
T3 sequence (whole entry): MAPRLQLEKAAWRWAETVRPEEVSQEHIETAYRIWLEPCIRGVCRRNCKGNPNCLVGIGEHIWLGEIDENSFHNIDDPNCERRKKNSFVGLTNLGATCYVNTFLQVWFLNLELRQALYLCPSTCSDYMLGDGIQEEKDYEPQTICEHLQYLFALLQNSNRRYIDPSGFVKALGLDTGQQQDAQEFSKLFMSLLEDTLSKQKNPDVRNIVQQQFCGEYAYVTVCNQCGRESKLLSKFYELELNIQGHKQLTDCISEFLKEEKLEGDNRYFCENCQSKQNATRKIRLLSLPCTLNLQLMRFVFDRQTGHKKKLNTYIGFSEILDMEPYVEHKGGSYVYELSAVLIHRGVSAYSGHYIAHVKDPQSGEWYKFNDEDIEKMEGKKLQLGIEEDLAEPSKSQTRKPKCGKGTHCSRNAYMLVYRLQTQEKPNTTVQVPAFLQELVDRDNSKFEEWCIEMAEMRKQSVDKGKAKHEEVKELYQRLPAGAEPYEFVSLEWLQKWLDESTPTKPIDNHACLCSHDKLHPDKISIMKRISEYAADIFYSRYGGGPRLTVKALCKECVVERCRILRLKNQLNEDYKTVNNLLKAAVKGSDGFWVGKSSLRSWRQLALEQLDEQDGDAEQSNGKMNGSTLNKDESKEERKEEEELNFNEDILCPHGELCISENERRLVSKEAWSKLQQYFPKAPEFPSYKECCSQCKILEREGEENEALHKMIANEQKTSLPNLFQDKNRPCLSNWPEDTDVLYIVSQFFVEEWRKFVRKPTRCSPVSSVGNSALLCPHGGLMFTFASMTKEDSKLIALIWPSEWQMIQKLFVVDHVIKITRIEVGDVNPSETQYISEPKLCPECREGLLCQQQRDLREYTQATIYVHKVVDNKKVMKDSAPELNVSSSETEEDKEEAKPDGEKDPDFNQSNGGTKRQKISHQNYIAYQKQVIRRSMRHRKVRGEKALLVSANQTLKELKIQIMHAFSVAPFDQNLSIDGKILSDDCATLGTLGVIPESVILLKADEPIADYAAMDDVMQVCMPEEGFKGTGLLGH
How it was run: as §1

[5] = target: T4, USP5 (UniProt P45974)
T4 sequence (whole entry): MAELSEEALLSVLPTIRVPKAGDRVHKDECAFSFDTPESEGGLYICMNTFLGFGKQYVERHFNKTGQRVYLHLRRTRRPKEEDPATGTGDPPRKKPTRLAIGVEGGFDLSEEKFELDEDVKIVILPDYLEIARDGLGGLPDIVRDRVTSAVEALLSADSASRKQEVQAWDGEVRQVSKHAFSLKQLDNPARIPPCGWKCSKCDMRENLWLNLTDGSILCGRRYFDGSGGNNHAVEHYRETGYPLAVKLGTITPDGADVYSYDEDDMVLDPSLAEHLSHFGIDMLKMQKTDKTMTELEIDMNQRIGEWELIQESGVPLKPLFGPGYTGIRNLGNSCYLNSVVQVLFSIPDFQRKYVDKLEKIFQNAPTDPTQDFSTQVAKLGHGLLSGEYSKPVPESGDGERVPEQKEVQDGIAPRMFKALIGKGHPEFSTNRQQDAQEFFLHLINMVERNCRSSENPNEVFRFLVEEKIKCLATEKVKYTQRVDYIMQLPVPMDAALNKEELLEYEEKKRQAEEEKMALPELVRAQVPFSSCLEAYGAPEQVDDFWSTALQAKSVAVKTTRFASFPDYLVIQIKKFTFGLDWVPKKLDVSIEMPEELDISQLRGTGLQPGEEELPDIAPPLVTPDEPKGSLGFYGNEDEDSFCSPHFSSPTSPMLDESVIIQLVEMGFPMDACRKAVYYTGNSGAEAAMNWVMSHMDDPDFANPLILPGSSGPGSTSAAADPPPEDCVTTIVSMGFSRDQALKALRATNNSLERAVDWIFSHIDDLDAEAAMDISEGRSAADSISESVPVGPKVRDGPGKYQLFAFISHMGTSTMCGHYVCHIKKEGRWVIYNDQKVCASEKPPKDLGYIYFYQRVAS
How it was run: as §1

[6] = target: USP54 (UniProt Q70EL1)
USP54, sequence (Q70EL1 whole entry): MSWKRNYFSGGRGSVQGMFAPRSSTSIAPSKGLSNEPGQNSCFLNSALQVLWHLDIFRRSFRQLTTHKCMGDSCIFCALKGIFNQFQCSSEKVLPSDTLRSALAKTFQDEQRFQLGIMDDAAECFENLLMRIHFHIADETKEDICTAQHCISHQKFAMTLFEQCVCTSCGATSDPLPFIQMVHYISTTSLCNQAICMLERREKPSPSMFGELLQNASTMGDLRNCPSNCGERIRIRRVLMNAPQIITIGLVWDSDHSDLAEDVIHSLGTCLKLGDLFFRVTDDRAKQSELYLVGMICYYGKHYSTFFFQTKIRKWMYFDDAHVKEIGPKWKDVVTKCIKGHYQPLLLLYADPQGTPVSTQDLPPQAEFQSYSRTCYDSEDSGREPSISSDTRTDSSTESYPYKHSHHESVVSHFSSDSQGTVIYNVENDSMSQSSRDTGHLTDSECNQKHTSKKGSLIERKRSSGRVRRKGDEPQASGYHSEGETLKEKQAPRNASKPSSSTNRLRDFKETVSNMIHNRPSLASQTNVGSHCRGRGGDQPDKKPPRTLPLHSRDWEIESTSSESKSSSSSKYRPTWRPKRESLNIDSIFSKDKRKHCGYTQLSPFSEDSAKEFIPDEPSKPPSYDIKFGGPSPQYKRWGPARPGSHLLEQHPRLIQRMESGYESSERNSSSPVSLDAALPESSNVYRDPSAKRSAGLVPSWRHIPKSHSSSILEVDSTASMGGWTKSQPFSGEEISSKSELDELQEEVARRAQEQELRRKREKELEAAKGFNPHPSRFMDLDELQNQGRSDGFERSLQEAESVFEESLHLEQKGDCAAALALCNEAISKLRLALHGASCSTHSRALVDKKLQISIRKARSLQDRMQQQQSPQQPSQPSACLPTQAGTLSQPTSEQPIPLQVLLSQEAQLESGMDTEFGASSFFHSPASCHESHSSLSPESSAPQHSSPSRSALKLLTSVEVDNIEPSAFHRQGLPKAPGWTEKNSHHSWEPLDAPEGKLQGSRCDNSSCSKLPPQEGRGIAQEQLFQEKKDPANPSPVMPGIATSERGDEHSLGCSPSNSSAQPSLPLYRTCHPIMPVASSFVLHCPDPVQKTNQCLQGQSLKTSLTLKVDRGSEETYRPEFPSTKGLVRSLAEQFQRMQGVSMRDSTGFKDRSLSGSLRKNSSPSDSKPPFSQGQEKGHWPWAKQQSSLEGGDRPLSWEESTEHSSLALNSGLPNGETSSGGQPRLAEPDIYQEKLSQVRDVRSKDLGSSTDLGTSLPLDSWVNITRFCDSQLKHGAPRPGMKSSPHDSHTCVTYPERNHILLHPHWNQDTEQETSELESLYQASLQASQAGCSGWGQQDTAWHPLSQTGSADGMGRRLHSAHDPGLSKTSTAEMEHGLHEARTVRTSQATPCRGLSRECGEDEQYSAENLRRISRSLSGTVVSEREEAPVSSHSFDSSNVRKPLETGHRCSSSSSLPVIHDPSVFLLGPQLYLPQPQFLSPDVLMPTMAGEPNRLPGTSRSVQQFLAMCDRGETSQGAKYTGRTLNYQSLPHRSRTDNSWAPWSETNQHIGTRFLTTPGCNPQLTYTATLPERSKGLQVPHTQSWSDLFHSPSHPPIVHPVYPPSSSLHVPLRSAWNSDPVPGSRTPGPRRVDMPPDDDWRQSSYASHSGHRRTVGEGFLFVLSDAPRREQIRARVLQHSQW
How it was run: as §1

[7] = target: USP7 (UniProt Q93009)
USP7, sequence (Q93009 whole entry, looked up): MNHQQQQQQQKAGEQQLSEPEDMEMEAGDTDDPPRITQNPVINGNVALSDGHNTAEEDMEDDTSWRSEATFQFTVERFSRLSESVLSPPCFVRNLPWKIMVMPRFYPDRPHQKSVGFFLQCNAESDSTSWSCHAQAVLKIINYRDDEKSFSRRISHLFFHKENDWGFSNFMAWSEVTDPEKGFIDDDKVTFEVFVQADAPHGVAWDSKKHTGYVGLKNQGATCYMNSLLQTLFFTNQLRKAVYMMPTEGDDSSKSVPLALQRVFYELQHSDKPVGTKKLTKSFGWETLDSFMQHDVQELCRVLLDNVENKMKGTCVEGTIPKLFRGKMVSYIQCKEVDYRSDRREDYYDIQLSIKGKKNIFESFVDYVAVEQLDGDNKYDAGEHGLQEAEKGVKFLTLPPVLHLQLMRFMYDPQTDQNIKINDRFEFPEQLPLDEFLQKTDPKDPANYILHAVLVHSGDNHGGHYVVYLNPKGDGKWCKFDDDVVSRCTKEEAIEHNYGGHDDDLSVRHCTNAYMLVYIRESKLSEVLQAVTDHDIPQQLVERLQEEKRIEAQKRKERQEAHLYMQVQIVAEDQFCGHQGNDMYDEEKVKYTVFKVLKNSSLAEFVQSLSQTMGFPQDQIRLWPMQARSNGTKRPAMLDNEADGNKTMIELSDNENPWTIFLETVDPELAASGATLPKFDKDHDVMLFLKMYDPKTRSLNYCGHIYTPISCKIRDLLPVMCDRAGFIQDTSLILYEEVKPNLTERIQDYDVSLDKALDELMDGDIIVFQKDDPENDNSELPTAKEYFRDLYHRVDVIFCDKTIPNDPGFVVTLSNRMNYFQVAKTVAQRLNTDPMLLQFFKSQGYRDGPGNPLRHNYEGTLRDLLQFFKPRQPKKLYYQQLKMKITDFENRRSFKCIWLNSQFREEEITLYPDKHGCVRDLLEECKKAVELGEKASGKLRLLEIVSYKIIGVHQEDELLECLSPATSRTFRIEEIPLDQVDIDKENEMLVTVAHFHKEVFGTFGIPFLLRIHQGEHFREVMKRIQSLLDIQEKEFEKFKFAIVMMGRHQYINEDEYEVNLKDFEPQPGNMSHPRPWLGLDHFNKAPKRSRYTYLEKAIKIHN
How it was run: as §1

[8] = target: T5, USP8 (UniProt P40818)
T5 sequence (whole entry): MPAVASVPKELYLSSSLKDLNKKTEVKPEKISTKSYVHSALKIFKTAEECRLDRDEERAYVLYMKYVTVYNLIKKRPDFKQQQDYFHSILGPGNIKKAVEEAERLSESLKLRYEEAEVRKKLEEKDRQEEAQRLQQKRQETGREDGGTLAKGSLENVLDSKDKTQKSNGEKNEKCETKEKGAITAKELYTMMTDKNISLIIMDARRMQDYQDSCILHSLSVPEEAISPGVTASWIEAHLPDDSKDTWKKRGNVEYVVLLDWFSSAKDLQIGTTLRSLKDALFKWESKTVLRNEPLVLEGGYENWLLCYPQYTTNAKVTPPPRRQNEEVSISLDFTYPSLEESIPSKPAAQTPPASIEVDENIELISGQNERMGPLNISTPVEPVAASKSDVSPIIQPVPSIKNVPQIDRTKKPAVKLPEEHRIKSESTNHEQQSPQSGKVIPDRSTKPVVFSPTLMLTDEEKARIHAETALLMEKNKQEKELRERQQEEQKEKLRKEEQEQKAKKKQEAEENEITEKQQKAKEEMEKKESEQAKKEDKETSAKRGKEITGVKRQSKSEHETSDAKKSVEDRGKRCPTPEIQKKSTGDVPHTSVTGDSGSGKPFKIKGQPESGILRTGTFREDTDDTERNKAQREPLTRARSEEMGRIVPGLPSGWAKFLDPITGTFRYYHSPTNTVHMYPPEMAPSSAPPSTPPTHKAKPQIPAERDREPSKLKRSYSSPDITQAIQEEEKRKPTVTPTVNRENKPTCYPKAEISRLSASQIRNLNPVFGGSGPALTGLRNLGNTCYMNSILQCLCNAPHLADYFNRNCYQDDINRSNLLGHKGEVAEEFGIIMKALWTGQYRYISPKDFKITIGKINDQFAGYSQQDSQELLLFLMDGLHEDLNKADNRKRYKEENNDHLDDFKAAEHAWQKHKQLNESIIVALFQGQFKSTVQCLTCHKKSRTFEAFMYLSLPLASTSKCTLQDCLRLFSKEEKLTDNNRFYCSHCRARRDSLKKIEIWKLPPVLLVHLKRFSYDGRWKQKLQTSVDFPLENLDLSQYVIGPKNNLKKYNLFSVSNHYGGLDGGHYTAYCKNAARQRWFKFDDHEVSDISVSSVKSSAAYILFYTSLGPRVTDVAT
How it was run: as §1

Measured: log2 ratio of Biotin-Ahx-Ub-VS probe labelling

O=C(CCl)N1CCC(=C(F)CO)C1
inactive: [1] 0.374 | [2] 0.0599 | [3] 0.0525 | [4] 0.0406 | [5] 0.108 | [6] 0.0848 | [7] 0.0769 | [8] 0.0438
